Bioassay records: PubChem, National Center for Advancing Translational Sciences (NCATS)
The list is not random: actives were taken first. Their share in the collection is about 2.9%.
KDM5B inhibitor – inhibitors of human KDM5B histone demethylase. AID 1347165. KDM5B demethylase, FDH-coupled NADH fluorescence (FDH is formaldehyde dehydrogenase). 220,000 compounds, 2.6% hits. Potency, µM (top dose mostly 57.7 µM), actives largely listed as inhibitors; further: potency means the concentration at half of the fitted maximal effect; 0% is about no effect; nearly all actives have a fitted effect of over 70% in size
Target sequence (Q9UGL1 whole entry, looked up): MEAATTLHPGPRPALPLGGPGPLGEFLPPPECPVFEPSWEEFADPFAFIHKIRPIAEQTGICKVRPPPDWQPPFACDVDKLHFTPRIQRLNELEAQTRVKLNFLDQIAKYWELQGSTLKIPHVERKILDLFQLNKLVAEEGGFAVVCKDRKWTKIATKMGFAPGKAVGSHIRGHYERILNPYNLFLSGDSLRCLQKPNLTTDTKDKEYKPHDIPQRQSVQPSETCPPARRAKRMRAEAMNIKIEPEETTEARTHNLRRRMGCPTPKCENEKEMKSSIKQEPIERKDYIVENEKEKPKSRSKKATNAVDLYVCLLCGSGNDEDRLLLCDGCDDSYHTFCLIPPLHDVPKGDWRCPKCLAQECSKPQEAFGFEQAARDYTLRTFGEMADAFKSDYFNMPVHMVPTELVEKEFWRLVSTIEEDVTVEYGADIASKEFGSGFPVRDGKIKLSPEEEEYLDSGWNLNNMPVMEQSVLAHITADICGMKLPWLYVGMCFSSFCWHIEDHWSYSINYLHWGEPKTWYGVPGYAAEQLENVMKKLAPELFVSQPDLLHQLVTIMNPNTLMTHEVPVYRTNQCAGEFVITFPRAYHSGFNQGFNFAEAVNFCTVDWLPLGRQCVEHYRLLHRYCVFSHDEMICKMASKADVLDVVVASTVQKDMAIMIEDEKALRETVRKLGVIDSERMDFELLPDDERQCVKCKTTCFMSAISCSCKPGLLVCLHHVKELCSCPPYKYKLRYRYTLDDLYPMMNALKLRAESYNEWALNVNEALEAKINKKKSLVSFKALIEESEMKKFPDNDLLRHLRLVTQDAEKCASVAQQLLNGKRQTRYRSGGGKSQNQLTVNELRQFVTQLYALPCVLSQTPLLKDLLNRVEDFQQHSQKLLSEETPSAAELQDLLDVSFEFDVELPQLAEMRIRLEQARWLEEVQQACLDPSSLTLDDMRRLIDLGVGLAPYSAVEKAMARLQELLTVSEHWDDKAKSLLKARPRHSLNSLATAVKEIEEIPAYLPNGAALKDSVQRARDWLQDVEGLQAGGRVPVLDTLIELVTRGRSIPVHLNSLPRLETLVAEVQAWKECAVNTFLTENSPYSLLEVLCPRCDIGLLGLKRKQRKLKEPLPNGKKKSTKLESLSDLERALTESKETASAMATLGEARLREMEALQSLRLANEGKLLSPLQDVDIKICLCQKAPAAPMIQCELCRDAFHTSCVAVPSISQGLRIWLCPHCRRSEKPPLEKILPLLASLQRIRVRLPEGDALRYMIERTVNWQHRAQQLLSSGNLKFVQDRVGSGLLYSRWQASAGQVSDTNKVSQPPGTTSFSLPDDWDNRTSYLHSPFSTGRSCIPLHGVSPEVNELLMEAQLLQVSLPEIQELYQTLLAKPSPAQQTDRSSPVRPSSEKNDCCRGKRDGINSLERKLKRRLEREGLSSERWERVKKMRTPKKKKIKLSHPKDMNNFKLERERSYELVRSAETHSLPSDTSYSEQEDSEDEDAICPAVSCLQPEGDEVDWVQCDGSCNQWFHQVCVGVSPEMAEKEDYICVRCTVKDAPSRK
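Here, H3K4me3 peptide (12.5 µM in substrate mix) is demethylated by KDM5BΔAP, 200 nM final, after 10 min compound exposure. Formaldehyde product is coupled through FDH (0.25 U/mL in mix) to NADH fluorescence; 30-min ΔRFU feeds dose-response curves.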
HEK293 viab – counter-screen for SNCA expression inhibitors: cell viability. Potency, µM (top dose mostly 57.1 µM), without a hit: at the highest dose activity change, negative = cytotoxicity, most hits filed as cytotoxic. HEK-293-SNCA-luc viability, GF-AFC fluorescence, 24 h. AID 1671193. 150,000 compounds, 0.12% hits;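 further: potency means the concentration at half of the fitted maximal effect; 0% = DMSO-treated cells and -100% = medium-only wells without cells; nearly all actives have a fitted effect of over 30% in size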
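HEK-293-SNCA-luc cells (1500/well) plated 24 h, then exposed 24 h to a dilution series; GF-AFC added 30 min at 37C, fluorescence 405/540 nm; normalised to medium-only and DMSO wells, Hill fit.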
IP6K1 inh – blocks human inositol hexakisphosphate kinase 1; IP6K1 kinase, ADP-Glo luminescence, 2 h; active compounds read low; activity change, % (series mostly up to about 58 µM); Q92551; 140,000 compounds, 0.81% hits; AID 1645851; in the data active means activity change below about -25%; further: on the % scale 0 is the no-effect control and ±100 the full control effect
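ADP-Glo luminescence measures ADP made by human IP6K1 during a 2 h RT reaction with ATP/IP6 (mix at 1.3 mM/130 uM); top library doses 57.5 and 19.1 uM final.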
SNCA expr inhib – SNCA gene expression inhibition | HEK-293 SNCA-luciferase knock-in, luminescence, 24 h | Potency, µM (doses to about 57.2 µM), inactives show at the top dose activity change, negative = inhibition, hits mostly inhibitors | 140,000 compounds, 0.17% hits | AID 1671194;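 further: potency means the concentration at half of the fitted maximal effect; plate controls were DMSO cells for no effect and cell-free wells for full effect; nearly all actives have a fitted effect of over 45% in size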
Starred values were filed as active, the others as inactive; i = inactive; ? = inconclusive; . = no result shown; [ ] = remark or other dose. Unless noted, the call rests on the fitted dose curve; in most records, active means well fitted curve in the direction sought with a large enough effect; inconclusive means small, poorly fitted or top-dose-only effect, or another doubt; inactive means no such curve, though single readings can be large; an effect the other way counts as inactive or inconclusive.

SMILES	KDM5B inhibitor	HEK293 viab	IP6K1 inh	SNCA expr inhib
Cn1cccc1C(=O)N1CCc2nc3cc[nH]n3c(=O)c2C1	32µM*	15%	11	-3%
COc1ccc(CN2CCC[C@H]2c2nc(-c3cncnc3N)no2)c(O)c1	32µM*	-5%[87.6 µM]	-3	11%[87.6 µM]
CCOc1ccc(-c2cc3c(=O)n(CCNC(=O)c4cccc(N(C)C)c4)ccn3n2)cc1	32µM*	-6%	-10	94%
COc1ccc(CN2CCc3nc(C(=O)Nc4ccc(Cl)cc4)oc3CC2)cn1	?	-19%[87.6 µM]	-3	6%[87.6 µM]
Cc1ccc(CNC(=O)CSc2cc(C)[nH]c(=O)n2)cc1	i	-11%	21	2%
CN(C)C[C@@H]1CN(c2ncccn2)C[C@H]1NS(=O)(=O)c1cccs1	?	12%	31	19%
CC(C)(O)Cn1c(NC(=O)c2ccc(-c3cn[nH]c3)s2)nc2cc(CN3CCOCC3)ccc21	.	?	.	3.4µM*
Fc1ccc2cnc(N3CCC(N[C@H]4C[C@@H]5OCC[C@H]45)CC3)nc2c1	25µM*	-1%	44	99%
C=CCN1CCN(C(=O)c2nnn3cc(-c4ccccc4)[nH]c(=O)c23)CC1	28µM*	8%	2	3%
Cc1nc(CCC(=O)N2CCC(Cc3ccc(C(=O)O)cc3)C2)n[nH]1 (centres undefined)	i	-2%	0	-12%
COc1ccc(-c2ccnc3nc(CCC4CCCC4)nn23)cc1OC	13µM*	-20%	-6	-28%
CN1CC(=O)N(C2CCNC2)Cc2c(NCC3CCCCC3)ncnc21 (centres undefined)	?	-1%	6	-12%
COc1ccc(Cl)cc1-c1ccc2c(c1)C(=O)N1CCN(C(=O)c3ccc(N(C)C)cc3)C[C@@H]1C(=O)N2	32µM*	?	0	?
N#Cc1ccc(CN2CCCCCCNC(=O)[C@@H]3C[C@@H](C(=O)N4CCc5ccccc5C4)C[C@@H]32)cc1	25µM*	-23%	8	-17%
O=C1Nc2ccc(-c3cccc(C(F)(F)F)c3)cc2C(=O)N2CCN(C(=O)c3cccc(F)c3)C[C@H]12	i	1%	2	27%
O=C(NC(Cc1ccccc1)C(=O)N1CCN(c2ncccn2)CC1)c1ccccc1 (centres undefined)	i	.	.	.
COCCN1CCC2(C1)CN(C)c1ccc(C(=O)NCCOc3ccccc3)cc12 (centres undefined)	?	8%[87.6 µM]	16	97%[87.6 µM]
CC1(C(=O)N2CCN(c3ccccn3)CC2)CCOCC1	112µM*	3%[87.6 µM]	-15	-17%[87.6 µM]
Cc1[nH]c(=O)[nH]c(=O)c1CN1CCCC(CCc2ccc(F)cc2F)C1 (centres undefined)	i	3%	-2	9%
CCOCC(=O)N1CCC2(CC1)NCCc1c2[nH]c2ccc(OC)cc12	16µM*	-3%[12.5 µM]	0	18%
CCc1n[nH]c(CC2CCN(C(=O)c3ccccc3)CC2)n1	22µM*	4%	-16	?
COc1ccc(/C=C/c2nc(C#N)c(NCCc3ccc(OC)c(OC)c3)o2)cc1OC	?	8%	-24	-4%
Cc1cnc(C(=O)NC2C[C@H]3CC[C@@H](C2)N3C(=O)Cc2cccc(F)c2)cn1 (some centres undefined)	i	-10%	10	13%
O=C(/C=C/c1cccc(Cl)c1)c1ccc(N2CCOCC2)cc1	i	.	.	.
CN(C)C(=O)COC(=O)c1cc(-c2ccc(C3CCNCC3)cc2)c2ccc(-c3ccc(C(F)(F)F)cc3)cc2c1	.	30µM*	2	.
SMILES	KDM5B inhibitor	HEK293 viab	IP6K1 inh	SNCA expr inhib
O=C(OCC(=O)N1CCOCC1)c1ccc(F)cc1Cl	i	.	.	.
Cc1ccccc1-c1nc(-c2ccc(Br)o2)no1	i	.	.	.
COc1ccc(-c2cc(C(=O)NCCc3cnc[nH]3)c3c(c2)N(C)CCO3)cn1	28µM*	-9%[87.6 µM]	-21	-29%[87.6 µM]
Cc1ccn2c(=O)cc(CN3CC[C@@H]4[C@@H](CCC(=O)N4CCC(C)C)C3)nc2c1	28µM*	-1%	6	-17%
COc1ccc(-c2cc3c(cn2)CN(Cc2ccccc2)CCN3)cc1OC	32µM*	-21%[87.6 µM]	-13	102%[87.6 µM]
Cc1cc(C)c(CNC(=O)c2nc(-c3ccccc3)cc3c2ccn3C(C)C)c(=O)[nH]1	i	-25%[87.6 µM]	45	-17%[87.6 µM]
Cc1cc(C)cc(C(=O)NCc2nnc3cc(-c4nc(C5CC5)no4)ccn23)c1	i	-3%	14	-14%
CC(c1nc2ccccc2s1)N(C)C(=O)c1ccc(S(=O)(=O)Nc2ccccc2)cc1 (centres undefined)	i	.	.	.
Cc1ccc2c(n1)N(C)[C@H](CO)CCN(Cc1ccc(C#N)cc1)C2	?	-5%[87.6 µM]	-7	-16%[87.6 µM]
C=CC[C@H]1CC(C)=C[C@H](CC=C)N1Cc1ccc(CN(C)S(C)(=O)=O)o1	14µM*	6%	3	2%
